{"source": "ChEMBL document CHEMBL3988442", "about": "“University of Dundee, Small-Polar-MMV Screening Library” (2021)", "data": [{"molecular_target": "T1, Aspartate--tRNA(Asp/Asn) ligase (Mycobacterium tuberculosis (strain ATCC 25618 / H37Rv)) (UniProt P9WFW3)", "T1 sequence (whole entry)": "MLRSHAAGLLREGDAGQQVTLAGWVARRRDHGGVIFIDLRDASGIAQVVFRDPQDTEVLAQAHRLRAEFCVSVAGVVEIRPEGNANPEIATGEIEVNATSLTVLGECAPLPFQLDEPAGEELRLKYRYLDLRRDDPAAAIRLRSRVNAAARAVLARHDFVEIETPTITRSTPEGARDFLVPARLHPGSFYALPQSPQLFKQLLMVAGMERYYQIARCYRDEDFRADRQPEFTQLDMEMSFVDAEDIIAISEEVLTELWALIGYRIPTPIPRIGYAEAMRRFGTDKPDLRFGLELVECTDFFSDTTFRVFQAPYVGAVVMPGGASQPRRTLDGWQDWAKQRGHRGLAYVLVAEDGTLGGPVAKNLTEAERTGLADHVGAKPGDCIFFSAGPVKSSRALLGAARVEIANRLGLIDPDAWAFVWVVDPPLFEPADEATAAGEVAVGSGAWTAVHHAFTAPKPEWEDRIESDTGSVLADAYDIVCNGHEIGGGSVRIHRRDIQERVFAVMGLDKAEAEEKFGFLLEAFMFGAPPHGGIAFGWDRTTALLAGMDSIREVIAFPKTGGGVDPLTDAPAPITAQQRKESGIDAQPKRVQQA", "assay": "Assay for Asp RNA synthetase-1 from Mycobacterium tuberculosis", "assay_type": "functional", "design": "scale not given: in the data most compounds retested in dose-response had high values", "conditions": "30 µM", "units": {"Percent Effect": "%"}, "values": [{"smiles": "CC[C@@]1(O)CCN(C(=O)c2ccc(SC)cc2)C[C@H]1O", "Percent Effect": -1.2}, {"smiles": "Cc1cnn(C2CCCN(C(=O)c3cc(C4CC4)on3)C2)c1", "note": "(stereo not given)", "Percent Effect": -1.95}, {"smiles": "CSC(C)C(=O)N1CCCN(Cc2cscn2)CC1", "note": "(stereo not given)", "Percent Effect": -6.57}, {"smiles": "COc1ccc(-c2noc(CN3CCc4cncnc4C3)n2)cc1", "Percent Effect": -0.389}, {"smiles": "CNC(=O)N1C[C@H]2C[C@H](C(=O)Nc3ccccc3)[C@@H](C1)O2", "Percent Effect": 2.94}, {"smiles": "CN(Cc1cc(-c2ccccc2)no1)C1CCCN(c2cccnn2)C1", "note": "(stereo not given)", "Percent Effect": -2.03}, {"smiles": "O=C(CCOCc1ccccc1)N1CCCC1c1noc(C2CC2)n1", "note": "(stereo not given)", "Percent Effect": 14.9}, {"smiles": "C[S+]([O-])c1nncn1CC(=O)c1cccc(Cl)c1", "note": "(stereo not given)", "Percent Effect": -0.917}, {"smiles": "CNC(=O)CN1CCCC12CCN(C(=O)c1ccsc1)CC2", "Percent Effect": 0.137}, {"smiles": "COCCn1ccc2cc(NC(C)=O)ccc21", "Percent Effect": -5.18}, {"smiles": "CC(=O)N1CCCC1c1cccc(Cc2ccccc2F)n1", "note": "(stereo not given)", "Percent Effect": -0.134}, {"smiles": "CN(Cc1ccsc1)C(=O)c1cccc(NS(C)(=O)=O)c1", "Percent Effect": -4.16}, {"smiles": "Clc1ccccc1C1(c2ccnc(CC3CC3)n2)CCNCC1", "Percent Effect": -0.0892}, {"smiles": "O=C(C1=CCCC1)N1CCO[C@H]2[C@@H](Oc3ccccn3)CC[C@@H]21", "Percent Effect": 0.28}, {"smiles": "O=C(C1CCCC1)N1CCN(Cc2nc(-c3ccco3)no2)CC1", "Percent Effect": -3}, {"smiles": "COc1ccc(NC(=O)CNc2ccc(Br)cc2F)cc1", "Percent Effect": 1.68}, {"smiles": "Cc1cnccc1CN1CC[C@@](C)(O)[C@H](Oc2ccccc2)C1", "Percent Effect": -5.05}, {"smiles": "CCc1noc(C(C)N2CCN(Cc3nc(C)c(C)o3)CC2)n1", "note": "(stereo not given)", "Percent Effect": -6.81}, {"smiles": "CCn1cnnc1CNC(=O)NCC(c1cccs1)N1CCCC1", "note": "(stereo not given)", "Percent Effect": -1.91}, {"smiles": "CC(C)COCC1CN(Cc2ccc3c(c2)OCO3)Cc2ncn(C)c21", "note": "(stereo not given)", "Percent Effect": 2.63}]}]}
